Records with an inconclusive call do not appear. A call without a number means that no potency is given here. A number with no mark means an inactive call. Calls of active or inactive are those of the source. Unless noted, the call rests on the fitted dose curve; in most records, active means well fitted curve in the direction sought with a large enough effect; inconclusive means small, poorly fitted or top-dose-only effect, or another doubt; inactive means no such curve, though single readings can be large; an effect the other way counts as inactive or inconclusive.
Tests used:
[1] = biological target: Rap guanine nucleotide exchange factor 3 (Homo sapiens) (UniProt O95398); assay: Confirmatory qHTS for antagonist of cAMP-regulated guanine nucleotide exchange factor 3 (EPAC1) (AID 1645880); further: nearly all actives have a fitted effect of over 55% in size; further: potency means the concentration at half of the fitted maximal effect
Method in brief: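 Nucleotide exchange uses 100 nM EPAC1, 250 nM RAP1B-BODIPY-GDP and 50 uM GDP, with compounds in a concentration-titration series. After 5 min at room temperature, fluorescence (480 nm ex/540 nm em) is read every 5 min for 30 min. Data are normalized to control ATA and DMSO.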

[2] = biological target: Rap guanine nucleotide exchange factor 3 (Homo sapiens) (UniProt O95398); assay: Confirmatory qHTS for agonist of cAMP-regulated guanine nucleotide exchange factor 3 (EPAC1) (AID 1645881); further: nearly all actives have a fitted effect of over 75% in size; further: potency means the concentration at half of the fitted maximal effect;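 on activation: EPAC1 catalysed release of BODIPY-GDP from Rap1B seen as fluorescence loss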
[3] = biological target: Rap guanine nucleotide exchange factor 4 (Homo sapiens) (UniProt Q8WZA2); assay: Confirmatory qHTS for agonist of cAMP-regulated guanine nucleotide exchange factor 4 (EPAC2) (AID 1645884);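 further: nucleotide exchange releases bodipy-GDP from Rap1 and this lowers its fluorescence; nearly all actives have a fitted effect of over 65% in size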; further: potency means the concentration at half of the fitted maximal effect
[4] = biological target: Rap guanine nucleotide exchange factor 4 (Homo sapiens) (UniProt Q8WZA2); assay: Confirmatory qHTS for antagonist of cAMP-regulated guanine nucleotide exchange factor 4 (EPAC2) (AID 1645885); further: nearly all actives have a fitted effect of over 25% in size; further: potency means the concentration at half of the fitted maximal effect
[5] = biological target: Rap guanine nucleotide exchange factor 3 (Homo sapiens) (UniProt O95398); assay: Counterscreen qHTS for antagonist of cAMP-regulated guanine nucleotide exchange factor 3 (EPAC1) (AID 1645888);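 further: fluorescence loss as bound BODIPY-GDP is released from Rap1B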
Method in brief: (§1)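 Rap1B-BODIPY-GDP 250 nM + GDP 50 uM; cpds 7-pt, final 9.74 nM–152 uM (activator mode) or from 7.32 nM upwards (inhibitor mode); RT; FI 480/540 nm at 5 and 30 min, then ± cAMP, reread.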

[6] = VSVG counterscreen qHTS to identify inhibitors of SARS-CoV-2 cell entry (AID 1645847; calls by dose curve; further: potency means the concentration at half of the fitted maximal effect; nearly all actives have a fitted effect of over 65% in size)
Method in brief: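 HEK293-ACE2 cells (Expi293F, human ACE2) pretreated 1 h with compound, then infected with MLV-based VSV-G pseudotyped particles for 48 h at 37 C; luciferase luminescence normalized to VSV-G PP and bald PP wells.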

[7] = biological target: Rap guanine nucleotide exchange factor 3 (Homo sapiens) (UniProt O95398); assay: Counterscreen qHTS for agonist of cAMP-regulated guanine nucleotide exchange factor 3 (EPAC1) (AID 1645889); further: nearly all actives have a fitted effect of over 40% in size; further: potency means the concentration at half of the fitted maximal effect
Method in brief: as §1

[8] = Primary qHTS for inhibitors of nuclear receptor binding SET domain protein 2 (NSD2) in an isogenic RCH-ACV NSD2 p.E1099K mutant (9B) (AID 1645876); further: nearly all actives have a fitted effect of over 70% in size; further: potency means the concentration at half of the fitted maximal effect
[9] = Primary qHTS for inhibitors of nuclear receptor binding SET domain protein 2 (NSD2) in an RCH-ACV wild type WT cells (2C) (AID 1645877); further: nearly all actives have a fitted effect of over 70% in size; further: potency means the concentration at half of the fitted maximal effect
[10] = biological target: Glutathione peroxidase 1 (Homo sapiens) (UniProt P07203); assay: Primary qHTS Assay for Inhibitors of Recombinant Selenoprotein Glutathione Peroxidase 1 (GPX1) (AID 1845191); further: nearly all actives have a fitted effect of over 65% in size
Method in brief: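 10 nM GPX1 + cpd, 30 min RT; start w/ 1 mM GSH, 0.5 mM cumene hydroperoxide, 0.5 mM NADPH, 100 nM GR, 0.01% BSA; buffer 50 mM Tris-HCl pH 7.5, 2 mM EDTA, 150 mM NaCl; Fl 340/450, 0 & 15 min.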

Chain of Rap guanine nucleotide exchange factor 4 (Homo sapiens) (Q8WZA2 whole entry, looked up): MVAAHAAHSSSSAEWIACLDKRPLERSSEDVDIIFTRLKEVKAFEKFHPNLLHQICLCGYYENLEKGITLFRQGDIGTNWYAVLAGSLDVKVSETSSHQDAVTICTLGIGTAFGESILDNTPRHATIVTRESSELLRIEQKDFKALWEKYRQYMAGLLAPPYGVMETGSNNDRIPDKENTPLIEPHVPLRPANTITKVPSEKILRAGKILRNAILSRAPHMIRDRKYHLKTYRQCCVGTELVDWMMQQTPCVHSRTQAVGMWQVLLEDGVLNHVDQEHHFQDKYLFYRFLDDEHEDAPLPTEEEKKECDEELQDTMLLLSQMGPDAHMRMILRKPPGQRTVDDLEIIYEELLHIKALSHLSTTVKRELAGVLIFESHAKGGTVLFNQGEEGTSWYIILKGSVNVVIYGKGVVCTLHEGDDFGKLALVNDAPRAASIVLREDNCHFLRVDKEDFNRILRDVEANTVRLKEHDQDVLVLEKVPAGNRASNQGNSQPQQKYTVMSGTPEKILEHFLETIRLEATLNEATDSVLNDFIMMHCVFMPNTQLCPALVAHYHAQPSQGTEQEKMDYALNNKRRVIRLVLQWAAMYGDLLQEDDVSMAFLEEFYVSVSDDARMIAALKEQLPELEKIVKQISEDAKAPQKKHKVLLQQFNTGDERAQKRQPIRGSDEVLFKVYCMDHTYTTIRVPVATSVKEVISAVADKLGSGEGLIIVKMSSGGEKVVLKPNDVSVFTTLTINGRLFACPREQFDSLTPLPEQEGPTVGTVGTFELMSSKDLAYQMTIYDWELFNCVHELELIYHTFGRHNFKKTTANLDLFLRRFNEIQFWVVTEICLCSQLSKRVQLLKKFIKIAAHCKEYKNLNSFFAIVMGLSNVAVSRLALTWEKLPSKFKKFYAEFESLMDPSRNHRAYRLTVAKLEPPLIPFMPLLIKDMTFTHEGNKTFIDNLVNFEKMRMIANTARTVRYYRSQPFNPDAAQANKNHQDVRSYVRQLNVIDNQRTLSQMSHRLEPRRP
Chain of Rap guanine nucleotide exchange factor 3 (Homo sapiens) (O95398 whole entry, looked up): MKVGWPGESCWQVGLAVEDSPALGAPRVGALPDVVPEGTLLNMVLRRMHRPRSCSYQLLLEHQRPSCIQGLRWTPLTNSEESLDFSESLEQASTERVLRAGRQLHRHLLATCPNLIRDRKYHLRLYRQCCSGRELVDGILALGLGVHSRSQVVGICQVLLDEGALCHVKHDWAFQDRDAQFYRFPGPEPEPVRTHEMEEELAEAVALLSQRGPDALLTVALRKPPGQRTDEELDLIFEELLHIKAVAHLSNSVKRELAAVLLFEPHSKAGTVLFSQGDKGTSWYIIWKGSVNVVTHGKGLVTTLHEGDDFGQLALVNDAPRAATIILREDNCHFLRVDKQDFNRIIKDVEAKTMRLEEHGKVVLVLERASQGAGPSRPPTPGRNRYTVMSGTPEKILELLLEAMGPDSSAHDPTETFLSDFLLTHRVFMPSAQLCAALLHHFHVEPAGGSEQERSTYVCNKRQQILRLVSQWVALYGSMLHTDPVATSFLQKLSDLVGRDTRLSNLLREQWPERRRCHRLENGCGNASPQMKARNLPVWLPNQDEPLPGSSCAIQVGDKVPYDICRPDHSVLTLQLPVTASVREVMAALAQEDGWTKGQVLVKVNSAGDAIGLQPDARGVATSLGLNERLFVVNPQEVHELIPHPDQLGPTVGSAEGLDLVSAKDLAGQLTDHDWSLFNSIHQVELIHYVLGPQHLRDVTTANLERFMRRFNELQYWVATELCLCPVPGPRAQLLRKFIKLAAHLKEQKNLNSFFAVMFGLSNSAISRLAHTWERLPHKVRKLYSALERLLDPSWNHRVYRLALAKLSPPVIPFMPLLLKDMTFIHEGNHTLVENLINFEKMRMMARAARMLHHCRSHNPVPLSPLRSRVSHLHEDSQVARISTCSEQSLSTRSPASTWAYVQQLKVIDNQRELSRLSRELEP
Chain of Glutathione peroxidase 1 (Homo sapiens) (P07203 whole entry, looked up): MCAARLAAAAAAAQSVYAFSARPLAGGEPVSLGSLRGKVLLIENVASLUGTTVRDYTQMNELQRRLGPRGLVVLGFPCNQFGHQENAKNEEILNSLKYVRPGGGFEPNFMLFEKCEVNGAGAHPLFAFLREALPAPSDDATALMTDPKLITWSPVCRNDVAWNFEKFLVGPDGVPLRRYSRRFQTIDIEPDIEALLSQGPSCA

What does the source list for `N#CC(C#N)=NNc1ccc(S(N)(=O)=O)cc1`?
Potency [1]: 44.7 µM (active); Potency [2]: inactive; activation [3]: 3.48% [at 17.1 µM, percent relative to cAMP agonist control]; activity change, negative = inhibition [4]: 1.67% [at 12.7 µM]; activity change, negative = inhibition [5]: -8.77% [at 30.8 µM]

Which results are given for `O=c1[nH]c(O)c(C=Nc2ccccc2Sc2ccccc2)c(=O)[nH]1`?
Potency [1]: inactive; Potency [2]: inactive; Potency [3]: inactive; Potency [4]: inactive; outcome [5]: inactive

Which results are given for `COC(=O)c1cn(C(=O)c2cccc3ccccc23)c2ccccc12`?
Potency [1]: inactive; Potency [2]: inactive; Potency [3]: inactive; Potency [4]: inactive; outcome [5]: inactive

Which Potency [1] does the source give for `CCOC(=O)[C@]12Cc3ccsc3[C@H]1N(Cc1ccccc1)C(=O)c1ccccc12` here?
The Potency was “inactive”.

What about the Potency [2] of the same molecule?
The Potency was “inactive”.

And the Potency [3]?
Its Potency is “inactive”.

Which results are given for `CCCSc1nc2ccccc2c(=O)n1-c1ccccc1OC`?
Potency [1]: inactive; Potency [2]: inactive; Potency [3]: inactive; activity change, negative = inhibition [4]: 34.1% [at 12.7 µM]; outcome [5]: inactive

For `CCCNC(=O)N1[C@H]2CC[C@@H]1C(C(=O)OC)=C(c1ccc(F)cc1OCc1ccccc1)C2`, which Potency [1] is on record?
The Potency was “inactive”.

And the Potency [2]?
Its Potency is “inactive”.

And the Potency [3]?
The Potency was “inactive”.

And the Potency [4]?
The Potency was “inactive”.

What about the outcome [5] of the same molecule?
The outcome was “inactive”.

Which Potency [6] does the source give for `CCc1cc(C(N)=O)ccc1-n1nc(C(C)C)c2c(-n3cnc(-c4cnn(C)c4)c3)ccnc21` here?
The Potency was 3.04 µM (active).

What does the source list for `CCOC(=O)[C@]12Cc3cc(N(C)C)ccc3[C@H]1N(Cc1ccccc1)C(=O)c1ccccc12`?
Potency [1]: inactive; Potency [2]: inactive

With `CN(C)CC(C(=O)Cc1ccccc1)c1ccccc1` (stereo not drawn) as the molecule, how does the Potency [1] read?
Its Potency is “inactive”.

And the Potency [2]?
Its Potency is “inactive”.

What about the Potency [3] of the same molecule?
Its Potency is “inactive”.

And the Potency [4]?
The Potency was “inactive”.

What about the outcome [5] of the same molecule?
The outcome was “inactive”.

With `COc1ccc(-n2c(O)c(/C=C/C=Nc3ccccc3)c(=O)[nH]c2=O)cc1` as the molecule, how does the Potency [1] read?
The Potency was “inactive”.

And the Potency [2]?
Its Potency is 100 µM (active).

And the Potency [3]?
Its Potency is 89.1 µM (active).

What about the Potency [4] of the same molecule?
The Potency was 16.9 µM (active).

What about the outcome [5] of the same molecule?
Its outcome is “inactive”.

And the Potency [7]?
Its Potency is 35.5 µM (active).

With `COc1ccc(-n2c(O)c(/C=C3\C=Nc4ccc(Br)cc43)c(=O)[nH]c2=O)c(OC)c1` as the molecule, how does the Potency [1] read?
Its Potency is 37.9 µM (active).

What about the Potency [2] of the same molecule?
The Potency was “inactive”.

What about the Potency [3] of the same molecule?
Its Potency is “inactive”.

And the Potency [4]?
Its Potency is “inactive”.

What about the outcome [5] of the same molecule?
Its outcome is “inactive”.

Which results are given for `O=C1NC(=O)N(c2cccc(Cl)c2)C(=O)/C1=C\c1ccc(Sc2nc3ccccc3[nH]2)o1`?
Potency [1]: 28.2 µM (active); Potency [2]: inactive; activation [3]: 5.77% [at 17.1 µM, percent relative to cAMP agonist control]; activity change, negative = inhibition [4]: 0.757% [at 12.7 µM]; activity change, negative = inhibition [5]: 2.39% [at 30.8 µM]

Which Potency [1] does the source give for `CCOC(=O)[C@]12Cc3ccc(C)cc3[C@H]1N(C1CCCCC1)C(=O)c1cc(OC)ccc12` here?
Its Potency is “inactive”.

What about the Potency [2] of the same molecule?
Its Potency is “inactive”.

And the Potency [3]?
The Potency was “inactive”.

And the Potency [4]?
Its Potency is “inactive”.

What about the outcome [5] of the same molecule?
The outcome was “inactive”.

For `Cc1ccc(N2C(=O)NC(=O)/C(=C\c3cc(C)n(-c4sc5c(c4C#N)CCCC5)c3C)C2=O)cc1`, which Potency [1] is on record?
Its Potency is 16.9 µM (active).

What about the Potency [2] of the same molecule?
Its Potency is “inactive”.

And the Potency [3]?
The Potency was “inactive”.

And the Potency [4]?
Its Potency is “inactive”.

What about the outcome [5] of the same molecule?
The outcome was “inactive”.

For `Cc1c2cnn(CC(=O)N3CCC4(CC3)OCCO4)c(=O)c2c(C)n1Cc1ccc(F)cc1`, which Potency [1] is on record?
The Potency was “inactive”.

And the Potency [2]?
Its Potency is “inactive”.

And the Potency [3]?
Its Potency is “inactive”.

And the Potency [4]?
Its Potency is “inactive”.

And the outcome [5]?
The outcome was “inactive”.

Which Potency [1] does the source give for `CCOC(=O)[C@]12Cc3cc(C)ccc3[C@H]1N(Cc1ccccc1)C(=O)c1ccccc12` here?
Its Potency is “inactive”.

And the Potency [2]?
The Potency was “inactive”.

What about the Potency [3] of the same molecule?
Its Potency is “inactive”.

And the Potency [4]?
The Potency was “inactive”.

And the outcome [5]?
The outcome was “inactive”.

With `Cc1ccc(N2C(=O)NC(=O)/C(=C\C=C\c3ccco3)C2=O)cc1` as the molecule, how does the Potency [1] read?
The Potency was 42.6 µM (active).

And the Potency [2]?
Its Potency is “inactive”.

And the Potency [3]?
The Potency was “inactive”.

And the Potency [4]?
The Potency was “inactive”.

What about the outcome [5] of the same molecule?
The outcome was “inactive”.

For `COC(=O)[C@]12CCC(C)(C)C[C@@H]1[C@@H]1C(=O)C=C3[C@]4(C)C=C(C#N)C(=O)C(C)(C)[C@@H]4CC[C@@]3(C)[C@]1(C)CC2`, which Potency [8] is on record?
The Potency was 0.461 µM (active).

What about the Potency [9] of the same molecule?
The Potency was 0.326 µM (active).

For `CCOC(=O)[C@]12Cc3cc(OC)ccc3[C@H]1N(Cc1ccccc1)C(=O)c1cc(F)c(F)cc12`, which Potency [1] is on record?
The Potency was “inactive”.

And the Potency [2]?
The Potency was “inactive”.

What about the Potency [3] of the same molecule?
The Potency was “inactive”.

What about the Potency [4] of the same molecule?
Its Potency is “inactive”.

And the outcome [5]?
Its outcome is “inactive”.

Which results are given for `COC[C@@H]1OC(=O)c2coc3c2[C@]1(C)C1=C(C3=O)[C@H]2CC[C@H](O)[C@@]2(C)C[C@@H]1OC(C)=O`?
Potency [8]: 0.82 µM (active); Potency [9]: 0.651 µM (active)

Which results are given for `Cc1cc(/C=C2\C(=O)NC(=O)N(c3ccc(Cl)cc3)C2=O)c(C)n1-c1sc2c(c1C#N)CCCC2`?
Potency [1]: 11.2 µM (active); Potency [2]: inactive; activation [3]: 3.87% [at 17.1 µM, percent relative to cAMP agonist control]; activity change, negative = inhibition [4]: -14.9% [at 12.7 µM]; activity change, negative = inhibition [5]: -13.5% [at 30.8 µM]

With `COC(=O)c1cn(Cc2ccc(F)cc2)c2ccccc12` as the molecule, how does the Potency [1] read?
The Potency was “inactive”.

What about the Potency [2] of the same molecule?
The Potency was “inactive”.

And the Potency [3]?
Its Potency is “inactive”.

What about the Potency [4] of the same molecule?
Its Potency is “inactive”.

And the outcome [5]?
The outcome was “inactive”.

For `c1cc2c(cc1C1OC[C@@H]3C(c4ccc5c(c4)OCO5)OC[C@H]13)OCO2` (stereo partly drawn), which Potency [8] is on record?
Its Potency is “inactive”.

And the Potency [9]?
The Potency was “inactive”.

What about the Potency [10] of the same molecule?
The Potency was “inactive”.

For `O=C1NC(=O)N(Cc2ccccc2)C(=O)/C1=C/C=C/c1ccco1`, which Potency [1] is on record?
The Potency was 44.7 µM (active).

And the Potency [2]?
The Potency was “inactive”.

And the activation [3]?
The activation was 4.26% [at 17.1 µM, percent relative to cAMP agonist control].

What about the activity change, negative = inhibition [4] of the same molecule?
Its activity change, negative = inhibition is -1.14% [at 12.7 µM].

What about the activity change, negative = inhibition [5] of the same molecule?
Its activity change, negative = inhibition is -0.901% [at 30.8 µM].

Which Potency [1] does the source give for `CN1C(=O)/C(=C/c2cccn2-c2ccc3ccccc3c2)C(=O)NC1=S` here?
The Potency was 33.8 µM (active).

And the Potency [2]?
Its Potency is “inactive”.

And the Potency [3]?
Its Potency is “inactive”.

What about the Potency [4] of the same molecule?
The Potency was “inactive”.

And the outcome [5]?
Its outcome is “inactive”.

What about the Potency [7] of the same molecule?
The Potency was “inactive”.

Which Potency [1] does the source give for `COc1ccc(OC)c(N2C(=O)NC(=O)/C(=C/c3ccc([N+](=O)[O-])s3)C2=O)c1` here?
Its Potency is 7.94 µM (active).

What about the Potency [2] of the same molecule?
The Potency was “inactive”.

And the activation [3]?
The activation was 2.06% [at 17.1 µM, percent relative to cAMP agonist control].

And the activity change, negative = inhibition [4]?
The activity change, negative = inhibition was -32.4% [at 12.7 µM].

And the activity change, negative = inhibition [5]?
The activity change, negative = inhibition was 10.9% [at 30.8 µM].

What about the activation [7] of the same molecule?
The activation was 21.8% [at 30.8 µM].

With `O=Cc1c(C(=O)O)n(Cc2ccc(Cl)cc2)c2ccccc12` as the molecule, how does the Potency [1] read?
The Potency was “inactive”.

And the Potency [2]?
Its Potency is “inactive”.

And the Potency [3]?
Its Potency is “inactive”.

What about the Potency [4] of the same molecule?
Its Potency is 42.6 µM (active).

What about the outcome [5] of the same molecule?
The outcome was “inactive”.

And the Potency [7]?
The Potency was 15.8 µM (active).

Which Potency [1] does the source give for `COc1ccc(OCC(=O)N2CCN(CC3CC4C=CC3C4)CC2)cc1` (stereo not drawn) here?
The Potency was “inactive”.

What about the Potency [2] of the same molecule?
The Potency was “inactive”.

And the activation [3]?
Its activation is 6.59% [at 17.1 µM, percent relative to cAMP agonist control].

And the activity change, negative = inhibition [4]?
The activity change, negative = inhibition was 6.27% [at 12.7 µM].

What about the activity change, negative = inhibition [5] of the same molecule?
Its activity change, negative = inhibition is -7.66% [at 30.8 µM].

And the activation [7]?
Its activation is 5.29% [at 30.8 µM].
